eIF4E 4G PPI = blocks eIF4E binding to eIF4G. inhibition, % at 21.7 µM. P63073+Q04637. actives 0.37% (n = 220,000). AID 782. TR-FRET eIF4E-eIF4GI(517-606) binding, 2 h;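 active = inhibition above about 30%, limit read from the data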;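 also: 0% = full FRET control wells and 100% = background wells lacking eIF4GI fragment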
eIF4H FP inh = inhibitors of RNA binding by human eIF4H | inhibition, % at 35 µM | Q15056 | AID 2012 | actives 0.94% (n = 290,000) | eIF4H fluorescence polarization binding assay;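 also: calls also rest on retests at 20 µM and on dose response follow-up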
PABP1 MLLE inh = blocks PAM2 peptide binding to the PABP1 MLLE domain; P11940; inhibition, % at 20 µM; actives 0.36% (n = 360,000); GST-MLLE / FITC-PAM2 fluorescence polarization; in the data active = inhibition above about 35%, passing the limit was not always enough;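 also: plate controls were DMSO wells with GST-MLLE for no effect and wells lacking GST-MLLE protein for full effect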
PABP polyA inh = blocks human PABP binding to poly(A) RNA; fluorescence polarization; calls only at 35 µM; actives 1% (n = 290,000); AID 2014;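 also: calls also rest on retests at 20 µM and on dose response follow-up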
EBV gp42 inh = blocks Epstein-Barr virus glycoprotein 42 binding; actives 0.42% (n = 220,000); AID 1085; Fluorescence polarization binding assay, mP read-out; Q1HVG2; inhibition, % (tested at 21.74 µM); in the data active = inhibition above about 50%
Target sequence (Q1HVG2 whole entry, looked up): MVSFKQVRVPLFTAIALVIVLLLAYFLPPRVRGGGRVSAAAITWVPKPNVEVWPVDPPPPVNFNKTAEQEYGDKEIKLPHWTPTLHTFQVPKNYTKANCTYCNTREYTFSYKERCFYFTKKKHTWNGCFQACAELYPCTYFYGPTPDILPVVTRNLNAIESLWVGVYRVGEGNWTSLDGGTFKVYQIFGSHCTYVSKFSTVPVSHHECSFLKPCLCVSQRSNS
An asterisk follows results filed as active; i = inactive; ? = inconclusive; . = no result shown; + = active, no number; ! = not active in a repeat; [ ] = another dose, or the depositor's remark. In the library only some 1.7% were active in any assay of this set; here they are far more common. Unless noted, no rule for the calls is given here.

SMILES	eIF4E 4G PPI	eIF4H FP inh	PABP1 MLLE inh	PABP polyA inh	EBV gp42 inh
Cc1cc(/C=C2\C(=O)NC(=O)N(c3ccccc3)C2=O)c(C)n1-c1ccc(C(=O)O)c(Cl)c1	.	99.5	10.0	+	.
COC(=O)COc1ccc(/C=C2\C(=O)NC(=S)N(c3ccc(C)cc3)C2=O)cc1OC	.	-9.3	17.5	i	.
Cn1cnc([N+](=O)[O-])c1Sc1ccc([N+](=O)[O-])cc1	1.0	19.4	46.7*	i	-31.4
CN1CCN(c2nc3ccccn3c(=O)c2C=C2C(=O)N(C)C(=O)N(C)C2=O)CC1	5.1	?	1.5	+	-12.4
COc1ccc(OC)c(N=Cc2c(O)n(Cc3ccccc3)c(=S)[nH]c2=O)c1	-1.1	35.0*	-30.0	+	18.6
O=C(CCc1nnc2ccc(NCc3ccc(F)cc3)nn12)N1CCC2(CC1)OCCO2	.	-6.5	-6.7	i	.
CCC(C)N=Cc1c(O)n(-c2ccccc2)c(=O)[nH]c1=O (configuration not stated)	0.9	-4.8	45.6*	i	-26.1
CCN(CC)c1ccc(N=Cc2c(O)n(-c3ccc(OC)cc3)c(=O)[nH]c2=O)cc1	-8.9	130.1	-77.0	i	101.6*
Cc1ccnc(-n2c(C)nc3ccccc3c2=O)c1	-0.1	-3.2	-7.7	i	-3.8
CN1C(=O)NC(=O)/C(=C/c2ccc(C(=O)O)cc2)C1=O	-2.5	7.6	23.3	i	7.6
CCN1C[C@@]2(COC)C3[C@@H](OC)[C@H]4[C@@H]1[C@@]3(C1C[C@H]3[C@H](O)C1[C@]4(O)C[C@H]3OC)[C@@H](OC)C[C@H]2O (some centres not stated)	.	.	5.1	.	.
CCOc1cccc(N2C(=O)CC(=O)NC2=O)c1	2.6	32.4	-23.6	i	6.4
C[C@H](CO)N1C[C@H](C)[C@@H](CN(C)C(=O)Oc2ccccc2)OCc2cnnn2CCCC1=O	.	.	0.2	.	.
CCc1ccccc1N1C(=O)NC(=O)/C(=C\c2cc(C)n(C)c2C)C1=O	3.0	66.0*	-4.2	?	-15.1
Cc1ccc2c(c1Cl)NC(C(=O)O)C1CC(Sc3ccccc3[N+](=O)[O-])C(Cl)C21 (configuration not stated)	20.9	87.0*	21.6	+	3.1
Cc1c2ccncc2c(C)c2c1[nH]c1ccccc12	23.0	39.0	21.6	i	112.6*
Cc1cc(/C=C2\C(=O)NC(=O)N(C)C2=O)c(C)n1-c1ccc2c(c1)OCO2	-1.4	73.3	1.2	i	0.7
O=[N+]([O-])c1[nH]cnc1Br	.	.	-10.9	.	.
CC/C(=N\Nc1cccc2ccccc12)c1c(O)[nH]c(=O)[nH]c1=O	3.5	54.1*	-9.2	i	16.6
CC(C)(C)C(=O)c1cn(CC(=O)NCc2ccco2)c2ccccc12	3.3	-10.4	-142.9	+	-17.8
Cc1ccc(-n2c(O)c(C=Nc3ccccc3N)c(=O)[nH]c2=O)cc1C	-5.8	1.5	-26.9	i	-12.5
CCOC(=O)c1c(N)n(CCN2CCCCC2)c2nc3ccccc3nc12	-2.4	94.5*	-12.4	+	-18.7
CC1CCN(CC(=O)c2cccc(C(F)(F)F)c2)CC1	.	2.1	-0.7	i	.
Cc1cc(N)n(C2CCN(C)CC2)n1	-3.6	-2.6	-4.4	i	-15.2
Cc1cc2c(C(C)C)c(O)c(O)c(C=O)c2c(O)c1-c1c(C)cc2c(C(C)C)c(O)c(O)c(C=O)c2c1O	33.4*[fluorescence artefact?]	95.4	9.3	+	15.1
SMILES	eIF4E 4G PPI	eIF4H FP inh	PABP1 MLLE inh	PABP polyA inh	EBV gp42 inh
CCOC(=O)C1=CC(=C2C(=O)N(CC)C(=S)N(CC)C2=O)c2ccccc2O1	0.2	11.2	.	i	0.8
CCCCn1c(NS(=O)(=O)c2ccccc2)c(C(=O)OCC)c2nc3ccccc3nc21	5.7	active	-4.4	+	21.2
COC(=O)C(O)(c1ccc(NC(=O)c2ccccc2)cc1)C(F)(F)F (configuration not stated)	2.8	-11.4	-7.4	i	-11.0
CC(=O)Nc1nc(CCl)cs1	-0.7	-6.0	14.7	i	-23.8
CNC(=O)CSP(=S)(OC)OC	.	.	40.2*	.	.
Cc1ccccc1N1C(=O)/C(=C/c2ccco2)C(=O)NC1=S	.	75.3*	.	+	.
COC(=O)CCCCC1SCC(NC(=O)c2ccccc2)C1Cl (configuration not stated)	-3.3	?	22.4	?	53.0*
C=CCN1C(=O)/C(=C/c2cc(C)n(-c3ccccn3)c2C)C(=O)NC1=S	-0.3	?	-14.2	+	-24.8
COc1ccc(N=Cc2c(O)n(Cc3ccccc3)c(=S)[nH]c2=O)c(OC)c1	6.5	?	-33.9	?	89.8*
O=C1NC(=O)C(=Cc2cc3c(cc2[N+](=O)[O-])OCO3)C(=O)N1	2.2	97.6*	29.5	+	-19.4
Cc1cc(/C=C2\C(=O)NC(=O)N(c3ccc(F)cc3)C2=O)c(C)n1-c1cccc(C(=O)O)c1	5.8	70.4	-6.3	+	-12.9
CN(C)C1C(=O)C(C(N)=O)=C(O)C2(O)C(=O)C3=C(O)c4c(O)cccc4C(C)(O)C3CC12 (configuration not stated)	.	81.3*	0.1	+	.
COc1ccc2c(c1)c(CCN)c(C)n2Cc1ccccc1	2.2	-12.4	-10.6	i	10.3
CCc1nn2c(=O)c(F)c(N3CCNCC3)nc2s1	.	.	-9.8	.	.
O=c1[nH]c(=O)n(-c2ccc(F)cc2)c(O)c1C=Nc1ccccc1N1CCCC1	-40.6	63.8*	-57.9	+	-120.6
CN1CCC2(CC1)CC(NC=O)c1ccccc1O2 (configuration not stated)	-0.1	4.3	10.7	i	-17.1
CC(C)c1ccc(N2C(=O)CC(=O)NC2=O)cc1	.	?	-47.3	+	.
N/C(=N\N=C/c1ccc(-c2ccc(O)c(C(=O)O)c2)o1)N[N+](=O)[O-]	33.3*[fluorescence artefact?]	103.0*	7.9	+	31.9
c1ccc2c(CN3CCCCCC3)c[nH]c2c1	-0.8	-9.1	2.1	i	-14.5
O=c1c2ccccc2nc(/C=C/c2ccc(F)cc2)n1-c1ccccn1	5.7	0.6	.	i	-9.7
CCC(=O)Nc1cc(C(=O)N2CCC3(CC2)OCCO3)ccc1S(=O)(=O)c1ccc(C)cc1	-0.1	3.6	7.8	i	-7.6
CC(C)N1CC=C(c2c[nH]c3ccccc23)CC1	-1.7	-1.4	-1.8	i	-12.1
COc1ccccc1N1CCN(CCc2c[nH]c3cc4c(cc23)OCO4)CC1	.	.	-33.0	.	.
CSc1ncc(/C=C2/C(=O)NC(=O)N(c3ccc(C)cc3)C2=O)cn1	-0.8	-9.4	29.6	i	-17.5
O=P(Oc1ccccc1)(Oc1ccccc1)N1CCOCC1	.	.	12.6	.	.
CC(=O)N1CC(=O)Nc2ccc(Cl)cc2C1c1ccc(F)cc1 (configuration not stated)	-0.9	5.2	-1.2	i	5.2
COc1ccc(Cn2c(O)c(C=Nc3c(C)n(C)n(-c4ccccc4)c3=O)c(=O)[nH]c2=O)cc1	2.5	-2.1	-3.1	i	-22.9
Cc1ccc(-n2c(O)c(C=Nc3ccc(S(=O)(=O)N(C)C)cc3)c(=O)[nH]c2=O)cc1	3.2	?	-3.2	+	-11.8

Screens: PubChem, several laboratories
